Assay results published in PubChem BioAssay (EPA / NIEHS).
The source made the active and inactive calls. How the source made its calls: active means hit-call score of the fitted dose curve at least 0.9, where 1 is the maximum; inactive means score below 0.9.

read-out: Nuclear factor erythroid 2-related factor 2 (Homo sapiens) (UniProt Q16236); assay: LTEA_HepaRG_NFE2L2: Life Technologies and Expression Analysis (LTEA) Assay for Nuclear factor erythroid 2-related factor 2 (NFE2L2) Transcription Factor using HepaRG (AID 2283527); details: mRNA level, 48 h; actives raise or lower the signal;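 on outcome: TaqMan qRT-PCR transcript level normalised to ACTB GAPDH and POLR2A housekeeping genes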
Outline: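 Human liver HepaRG line treated in duplicate for 48 h with an eight-point series topping at 100 uM. Gene expression of NFE2L2 by qRT-PCR, bidirectionally fitted against the vehicle control.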

Signal transducer and activator of transcription 3 (Homo sapiens), sequence (P40763 whole entry, looked up): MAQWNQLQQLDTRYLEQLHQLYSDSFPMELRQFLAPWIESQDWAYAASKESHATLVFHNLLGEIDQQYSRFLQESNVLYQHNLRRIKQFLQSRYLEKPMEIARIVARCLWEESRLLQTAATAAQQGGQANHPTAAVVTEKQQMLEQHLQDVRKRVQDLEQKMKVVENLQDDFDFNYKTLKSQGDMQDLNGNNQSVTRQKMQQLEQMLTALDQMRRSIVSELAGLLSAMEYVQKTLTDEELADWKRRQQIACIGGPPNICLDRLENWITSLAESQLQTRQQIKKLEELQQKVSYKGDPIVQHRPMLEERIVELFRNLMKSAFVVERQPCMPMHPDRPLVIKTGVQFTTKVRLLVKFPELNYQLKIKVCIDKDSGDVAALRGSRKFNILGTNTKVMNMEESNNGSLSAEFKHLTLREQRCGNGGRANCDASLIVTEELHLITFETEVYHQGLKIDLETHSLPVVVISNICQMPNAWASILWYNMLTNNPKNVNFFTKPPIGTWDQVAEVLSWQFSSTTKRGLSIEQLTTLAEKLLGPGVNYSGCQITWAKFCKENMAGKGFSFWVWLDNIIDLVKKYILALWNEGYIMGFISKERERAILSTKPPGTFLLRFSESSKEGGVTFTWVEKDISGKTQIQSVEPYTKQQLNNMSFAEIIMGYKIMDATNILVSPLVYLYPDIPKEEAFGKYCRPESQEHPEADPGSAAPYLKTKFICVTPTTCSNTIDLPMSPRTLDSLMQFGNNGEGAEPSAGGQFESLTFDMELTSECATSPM
Nuclear factor erythroid 2-related factor 2 (Homo sapiens), sequence (Q16236 whole entry, looked up): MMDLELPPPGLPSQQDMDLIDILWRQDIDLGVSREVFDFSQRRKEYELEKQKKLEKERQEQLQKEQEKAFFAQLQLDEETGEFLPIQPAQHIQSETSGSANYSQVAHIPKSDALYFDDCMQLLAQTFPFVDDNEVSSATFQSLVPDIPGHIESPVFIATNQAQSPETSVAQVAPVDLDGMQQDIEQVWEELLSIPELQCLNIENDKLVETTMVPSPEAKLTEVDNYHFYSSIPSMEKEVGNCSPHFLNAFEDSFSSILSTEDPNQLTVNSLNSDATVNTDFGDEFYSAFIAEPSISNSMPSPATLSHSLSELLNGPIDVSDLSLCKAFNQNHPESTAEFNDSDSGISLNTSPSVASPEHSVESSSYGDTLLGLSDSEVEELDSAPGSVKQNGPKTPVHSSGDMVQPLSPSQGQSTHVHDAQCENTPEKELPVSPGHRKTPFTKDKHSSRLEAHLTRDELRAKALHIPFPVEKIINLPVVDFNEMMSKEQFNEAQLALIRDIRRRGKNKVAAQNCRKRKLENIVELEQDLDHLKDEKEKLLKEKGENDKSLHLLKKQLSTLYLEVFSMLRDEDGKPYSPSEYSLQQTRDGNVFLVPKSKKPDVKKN

Row | Compound | outcome | AC50
1 | CCCCOCCO | inactive | 
2 | Cc1cc(C)c(O)c(C)c1 | inactive | 
3 | CCCOC(=O)c1ccc(O)cc1 | inactive | 
4 | c1ccc2c(c1)ccc1ccccc12 | inactive | 
5 | CC(C)(C)c1ccc(O)c(C(C)(C)C)c1 | inactive | 
6 | NC(=O)N1C(=O)C(C(=O)c2cc(Cl)cs2)c2cc(F)c(Cl)cc21 (stereo not drawn) |  | 31.8 µM (active)
7 | CCOC(=O)CC(O)(CC(=O)OCC)C(=O)OCC | inactive | 

read-out: succinate dehydrogenase complex iron sulfur subunit B (SDHB), SDHB (gene 6390); assay: LTEA_HepaRG_SDHB: Life Technologies and Expression Analysis (LTEA) Assay for succinate dehydrogenase complex iron sulfur subunit B (SDHB) using HepaRG (AID 2283528); details: mRNA level, 48 h; actives raise or lower the signal
Outline: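 A human HepaRG culture in serum-free induction medium received test chemicals for 48 h over an eight-point range capped at 100 uM. SDHB expression change was quantified by qRT-PCR.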

Row | Compound | outcome | AC50
8 | Cc1cc(CCN2CCN(c3nsc4ccccc34)CC2)cc2c1NC(=O)CC2(C)C | inactive | 
9 | c1ccc2c(c1)Cc1ccccc1-2 | inactive | 
10 | C#C[C@]1(O)CC[C@H]2[C@@H]3CCC4=CC(=O)CC[C@@H]4[C@H]3CC[C@@]21C | inactive | 
11 | CC(=O)NC1(c2cccc(F)c2)CCN(CC[C@@]2(c3ccc(Cl)c(Cl)c3)CN(c3ccccc3)C(=O)CO2)CC1 | inactive | 
12 | CC(O)CO (stereo not drawn) | inactive | 
13 | COCC(C)OCC(C)O (stereo not drawn) | inactive | 
14 | CC(=O)CC(C)(C)O | inactive | 
15 | CC(C)(C)c1cc(C(C)(C)C)c(O)c(C(C)(C)C)c1 | inactive | 
16 | CN1CCC[C@H]1c1cccnc1 | inactive | 
17 | CC(C)(C)CC(C)(C)c1ccc(O)c(-n2nc3ccccc3n2)c1 | inactive | 
18 | Nc1cccc2c(N)cccc12 | inactive | 
19 | CCC(=C(c1ccc(O)cc1)c1ccc(OCCN(C)C)cc1)c1ccccc1 | inactive | 
20 | CC[C@H](C)[C@@H](C(=O)O)n1sc2ccccc2c1=O | inactive | 
21 | OC1CCC(C2CCCCC2)CC1 (stereo not drawn) | inactive | 
22 | O=[N+]([O-])c1ccc(O)cc1 | inactive | 
23 | CCN(CC)CCNc1ccc(CNC=O)c2sc3ccc(OC)cc3c(=O)c12 | inactive | 
24 | O=C(OCCOCCOC(=O)c1ccccc1)c1ccccc1 | inactive | 
25 | CCC(C)(C)C1CCC(O)CC1 (stereo not drawn) | inactive | 
26 | CCCCCCCCOC(=O)CCCCCCCCC(=O)OCCCCCCCC | inactive | 
27 | CC[C@H](c1ccc(O)cc1)[C@@H](CC)c1ccc(O)cc1 |  | 79.4 µM (active)
28 | CCCCCCCCC(=O)O | inactive | 
29 | CCCCOCCO | inactive | 
30 | Cc1cc(C)c(O)c(C)c1 | inactive | 
31 | CCCOC(=O)c1ccc(O)cc1 | inactive | 
32 | c1ccc2c(c1)ccc1ccccc12 | inactive | 
33 | CC(C)(C)c1ccc(O)c(C(C)(C)C)c1 | inactive | 
34 | NC(=O)N1C(=O)C(C(=O)c2cc(Cl)cs2)c2cc(F)c(Cl)cc21 (stereo not drawn) |  | 26.2 µM (active)
35 | CCOC(=O)CC(O)(CC(=O)OCC)C(=O)OCC | inactive | 

read-out: Signal transducer and activator of transcription 3 (Homo sapiens) (UniProt P40763); assay: LTEA_HepaRG_STAT3: Life Technologies and Expression Analysis (LTEA) Assay for Signal transducer and activator of transcription (STAT3) using HepaRG (AID 2283529); details: mRNA level, 48 h; actives raise or lower the signal
Outline: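 In this transcriptional endpoint, HepaRG cultures receive test chemicals at up to 100 uM for 48 h, tested in duplicate. STAT3 mRNA is normalized to ACTB, GAPDH and POLR2A.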

Row | Compound | outcome | AC50
36 | Cc1cc(CCN2CCN(c3nsc4ccccc34)CC2)cc2c1NC(=O)CC2(C)C | inactive | 
37 | c1ccc2c(c1)Cc1ccccc1-2 | inactive | 
38 | COC(=O)CCCCC(=O)OC | inactive | 
39 | C#C[C@]1(O)CC[C@H]2[C@@H]3CCC4=CC(=O)CC[C@@H]4[C@H]3CC[C@@]21C | inactive | 
40 | CC(=O)NC1(c2cccc(F)c2)CCN(CC[C@@]2(c3ccc(Cl)c(Cl)c3)CN(c3ccccc3)C(=O)CO2)CC1 | inactive | 
41 | CC(O)CO (stereo not drawn) | inactive | 
42 | COCC(C)OCC(C)O (stereo not drawn) | inactive | 
43 | CC(=O)CC(C)(C)O | inactive | 
44 | CC(C)(C)c1cc(C(C)(C)C)c(O)c(C(C)(C)C)c1 | inactive | 
45 | CN1CCC[C@H]1c1cccnc1 | inactive | 
46 | CC(C)(C)CC(C)(C)c1ccc(O)c(-n2nc3ccccc3n2)c1 | inactive | 
47 | Nc1cccc2c(N)cccc12 | inactive | 
48 | CCC(=C(c1ccc(O)cc1)c1ccc(OCCN(C)C)cc1)c1ccccc1 | inactive | 
49 | CC[C@H](C)[C@@H](C(=O)O)n1sc2ccccc2c1=O | inactive | 
50 | OC1CCC(C2CCCCC2)CC1 (stereo not drawn) | inactive | 
51 | O=[N+]([O-])c1ccc(O)cc1 | inactive | 
52 | CCN(CC)CCNc1ccc(CNC=O)c2sc3ccc(OC)cc3c(=O)c12 |  | 83.4 µM (active)
53 | O=C(OCCOCCOC(=O)c1ccccc1)c1ccccc1 | inactive | 
54 | CCC(C)(C)C1CCC(O)CC1 (stereo not drawn) | inactive | 
55 | CCCCCCCCOC(=O)CCCCCCCCC(=O)OCCCCCCCC | inactive | 
56 | CC[C@H](c1ccc(O)cc1)[C@@H](CC)c1ccc(O)cc1 |  | 93.8 µM (active)
57 | CCCCCCCCC(=O)O | inactive | 
58 | CCCCOCCO | inactive | 
59 | Cc1cc(C)c(O)c(C)c1 | inactive | 
60 | CCCOC(=O)c1ccc(O)cc1 | inactive | 
61 | c1ccc2c(c1)ccc1ccccc12 | inactive | 
62 | CC(C)(C)c1ccc(O)c(C(C)(C)C)c1 |  | 9.92 µM (active)
63 | NC(=O)N1C(=O)C(C(=O)c2cc(Cl)cs2)c2cc(F)c(Cl)cc21 (stereo not drawn) | inactive | 
64 | CCOC(=O)CC(O)(CC(=O)OCC)C(=O)OCC | inactive | 

read-out: solute carrier (SLCO1B1), SLCO1B1 (gene 10599); assay: LTEA_HepaRG_SLCO1B1: Life Technologies and Expression Analysis (LTEA) Assay for solute carrier (SLCO1B1) using HepaRG (AID 2283530); details: mRNA level, 48 h; actives raise or lower the signal
Outline: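 Differentiated human HepaRG cells were exposed for 48 h in serum-free induction medium to eight half-log concentrations, top 100 uM, in 0.5% DMSO. SLCO1B1 mRNA was measured by qRT-PCR, normalized to ACTB, GAPDH and POLR2A, and fitted bidirectionally against DMSO.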

Row | Compound | AC50 | outcome
65 | Cc1cc(CCN2CCN(c3nsc4ccccc34)CC2)cc2c1NC(=O)CC2(C)C | 77.5 µM (active) | 
66 | c1ccc2c(c1)Cc1ccccc1-2 |  | inactive
67 | COC(=O)CCCCC(=O)OC |  | inactive
68 | C#C[C@]1(O)CC[C@H]2[C@@H]3CCC4=CC(=O)CC[C@@H]4[C@H]3CC[C@@]21C |  | inactive
69 | CC(=O)NC1(c2cccc(F)c2)CCN(CC[C@@]2(c3ccc(Cl)c(Cl)c3)CN(c3ccccc3)C(=O)CO2)CC1 | 79.7 µM (active) | 
70 | CC(O)CO (stereo not drawn) |  | inactive
71 | COCC(C)OCC(C)O (stereo not drawn) |  | inactive
72 | CC(=O)CC(C)(C)O |  | inactive
73 | CC(C)(C)c1cc(C(C)(C)C)c(O)c(C(C)(C)C)c1 |  | inactive
74 | CN1CCC[C@H]1c1cccnc1 |  | inactive
75 | CC(C)(C)CC(C)(C)c1ccc(O)c(-n2nc3ccccc3n2)c1 |  | inactive
76 | Nc1cccc2c(N)cccc12 | 9.92 µM (active) | 
77 | CCC(=C(c1ccc(O)cc1)c1ccc(OCCN(C)C)cc1)c1ccccc1 |  | inactive
78 | CC[C@H](C)[C@@H](C(=O)O)n1sc2ccccc2c1=O |  | inactive
79 | OC1CCC(C2CCCCC2)CC1 (stereo not drawn) |  | inactive
80 | O=[N+]([O-])c1ccc(O)cc1 |  | inactive
81 | CCN(CC)CCNc1ccc(CNC=O)c2sc3ccc(OC)cc3c(=O)c12 |  | inactive
82 | O=C(OCCOCCOC(=O)c1ccccc1)c1ccccc1 |  | inactive
83 | CCC(C)(C)C1CCC(O)CC1 (stereo not drawn) |  | inactive
84 | CCCCCCCCOC(=O)CCCCCCCCC(=O)OCCCCCCCC |  | inactive
85 | CC[C@H](c1ccc(O)cc1)[C@@H](CC)c1ccc(O)cc1 | 92.8 µM (active) | 
86 | CCCCCCCCC(=O)O |  | inactive
87 | CCCCOCCO |  | inactive
88 | Cc1cc(C)c(O)c(C)c1 |  | inactive
89 | CCCOC(=O)c1ccc(O)cc1 |  | inactive
90 | c1ccc2c(c1)ccc1ccccc12 |  | inactive
91 | CC(C)(C)c1ccc(O)c(C(C)(C)C)c1 |  | inactive
92 | NC(=O)N1C(=O)C(C(=O)c2cc(Cl)cs2)c2cc(F)c(Cl)cc21 (stereo not drawn) | 19.3 µM (active) | 
93 | CCOC(=O)CC(O)(CC(=O)OCC)C(=O)OCC |  | inactive
